Among the test systems are SR leukemia; RPMI-8226 leukemia; OVCAR-8 ovarian; OVCAR-5 ovarian; OVCAR-4 ovarian; SK-OV-3 ovarian; IGROV1 ovarian; NCI/ADR-RES ovarian; T-47D breast; BT-549 breast; MDA-MB-435 melanoma; SW-620 colon; MCF7 breast; HCT-116 colon; HCC-2998 colon; KM12 colon; OVCAR-3 ovarian; HS 578T breast.
Holding throughout (experiment): NCI-60 one-dose screen, 48 h (100 = growth as untreated, 0 = no growth, -100 = all killed)
Common to all, as to conditions: 10 µM unless noted

About 83,000 compounds went through this panel and 20% of them were active in at least one assay; those are over-represented in the sample as a whole.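 Single-dose data. Exposure time 48 hours. Values below 10 considered active.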 Unmarked numbers belong to inactive results. Active and inactive are the calls of the source.

In the case of `Cc1cccc(-c2cc(O)c(C(=O)N3CCOCC3)s2)c1`, the growth is 25.5% with SR leukemia; 41.7% in the assay on RPMI-8226 leukemia; 46% with OVCAR-8 ovarian; 92.1% in the assay on OVCAR-5 ovarian; 77.3% with OVCAR-4 ovarian; 41.7% in the assay with SK-OV-3 ovarian. Moreover, the growth in the assay on IGROV1 ovarian was 50%; in the assay with NCI/ADR-RES ovarian, 6.7% (active); in the assay with T-47D breast it was 18.9%; in the assay with BT-549 breast, 51.2%; with MDA-MB-435 melanoma it was -50% (active); in the assay on SW-620 colon it was 28%. In addition, the growth with MCF7 breast was 19.5%; in the assay on HCT-116 colon, 27.7%; in the assay on HCC-2998 colon, 63.2%; in the assay on KM12 colon, 25.5%.

For the compound `CCn1c(Sc2nnc(Nc3ccccc3)s2)nc2c1c(=O)n(C)c(=O)n2C`, the growth was 103% with SR leukemia; 122% with RPMI-8226 leukemia; 103% with OVCAR-8 ovarian; 77.4% with OVCAR-5 ovarian; 96.5% in the assay with OVCAR-4 ovarian; 91.4% in the assay with IGROV1 ovarian. In addition, the growth in the assay with OVCAR-3 ovarian is 110%; with HS 578T breast, 99.3%; in the assay with NCI/ADR-RES ovarian, 89.6%; with T-47D breast, 87.2%; with BT-549 breast, 87.1%; with MDA-MB-435 melanoma, 103%. Also, the growth is 97.6% in the assay on SW-620 colon; 98.6% in the assay with MCF7 breast; 94.7% with HCT-116 colon; 92.7% with HCC-2998 colon; 110% in the assay with KM12 colon.

In the case of `N#Cc1c(NC(=O)c2ccc(Br)cc2)sc2c1CCCC2`, the growth in the assay with SR leukemia is 50.2%; in the assay with RPMI-8226 leukemia, 33.3%; in the assay with OVCAR-8 ovarian, 64.6%; in the assay on OVCAR-5 ovarian, 55.7%; with OVCAR-4 ovarian it was 69.6%; in the assay with IGROV1 ovarian, 53.7%. Further, the growth in the assay on OVCAR-3 ovarian is 16.8%; with HS 578T breast, 39.1%; in the assay with NCI/ADR-RES ovarian it was 16.6%; in the assay with T-47D breast, 47.2%; with BT-549 breast, 52.2%; in the assay on MDA-MB-435 melanoma, -22.8% (active). Besides, the growth in the assay on SW-620 colon is 19.2%; in the assay with MCF7 breast it was 13.1%; in the assay on HCT-116 colon, 22.3%; in the assay on HCC-2998 colon, 68.6%; in the assay on KM12 colon it was 25.3%.

`COc1cccc(-c2cnco2)c1OCc1c(C)c(COc2c(OC)cccc2-c2cnco2)c(C)c(COc2c(OC)cccc2-c2cnco2)c1C`: the growth is 64.2% in the assay with SR leukemia; 47.4% with RPMI-8226 leukemia; 56.7% in the assay with OVCAR-8 ovarian; 74.9% in the assay with OVCAR-5 ovarian; 7.51% (active) in the assay on OVCAR-4 ovarian; 80.2% in the assay on IGROV1 ovarian. Also, the growth with OVCAR-3 ovarian is 63.1%; in the assay with HS 578T breast it was 30.8%; in the assay with NCI/ADR-RES ovarian it was 81.2%; in the assay on T-47D breast, 33.5%; in the assay on BT-549 breast it was 39.2%; with MDA-MB-435 melanoma, 54.9%. In addition, the growth in the assay with SW-620 colon was 75%; in the assay with MCF7 breast, 65.5%; in the assay with HCC-2998 colon it was 99.3%; in the assay on KM12 colon it was 64.9%.

Take `O=c1cc(-c2ccc(OCc3ccccc3)cc2)oc2c(I)c(OCc3ccccc3)cc(OCc3ccccc3)c12`: the growth with SR leukemia is 94.3%; in the assay on RPMI-8226 leukemia it was 108%; with OVCAR-8 ovarian, 99.6%; with OVCAR-5 ovarian, 103%; in the assay on OVCAR-4 ovarian, 100%; with IGROV1 ovarian, 100%. The growth in the assay with OVCAR-3 ovarian was 104%; with HS 578T breast, 88.3%; in the assay on NCI/ADR-RES ovarian, 101%; in the assay on T-47D breast, 104%; in the assay on BT-549 breast it was 101%; in the assay on MDA-MB-435 melanoma, 102%. The growth with SW-620 colon was 106%; in the assay on MCF7 breast, 101%; in the assay on HCT-116 colon, 95.8%; with HCC-2998 colon it was 105%; in the assay with KM12 colon it was 91.8%.

With `COc1ccc(C2CC(c3ccccc3)=NN2c2nc(C)c(C(C)=O)s2)cc1` (stereo unspecified), the growth with SR leukemia is 97.7%; in the assay on RPMI-8226 leukemia, 99%; with OVCAR-8 ovarian, 101%; with OVCAR-5 ovarian it was 105%; in the assay on OVCAR-4 ovarian, 97.1%; in the assay on IGROV1 ovarian it was 103%. In addition, the growth with OVCAR-3 ovarian is 98.5%; with HS 578T breast, 93.3%; in the assay with NCI/ADR-RES ovarian, 102%; in the assay with T-47D breast, 99.7%; in the assay on BT-549 breast, 110%; in the assay on MDA-MB-435 melanoma, 103%. The growth with SW-620 colon is 96.1%; in the assay with MCF7 breast, 94.7%; in the assay on HCT-116 colon, 97.3%; in the assay with HCC-2998 colon, 107%; with KM12 colon, 102%.

As for `O=C(/C=C/C12c3ccccc3C(c3ccccc31)C1C(=O)N(c3ccccc3)C(=O)C12)c1ccc(Cl)cc1` (stereo unspecified), the growth was 16.9% in the assay on SR leukemia; 4.68% (active) with RPMI-8226 leukemia; 30.7% with OVCAR-8 ovarian; 8.5% (active) with OVCAR-5 ovarian; 17.6% in the assay on OVCAR-4 ovarian; 10.4% in the assay on IGROV1 ovarian. The growth in the assay with OVCAR-3 ovarian is -53.9% (active); in the assay with HS 578T breast, 14.1%; in the assay with NCI/ADR-RES ovarian, 18.1%; in the assay with T-47D breast, 30.4%; with BT-549 breast it was 16.1%; in the assay on MDA-MB-435 melanoma, 0.197% (active). In addition, the growth in the assay on SW-620 colon is 7.56% (active); with MCF7 breast, 18.4%; in the assay with HCT-116 colon, -18% (active); in the assay with HCC-2998 colon, -24% (active); in the assay with KM12 colon it was 7.23% (active).

`Cc1cc(-c2ccc(N(C)C)cc2)c2sc(=O)[nH]c2n1`: the growth with SR leukemia is 40.1%; in the assay with RPMI-8226 leukemia it was 70.6%; in the assay on OVCAR-8 ovarian, 76.9%; in the assay with OVCAR-5 ovarian, 85%; in the assay with OVCAR-4 ovarian, 83.2%; with IGROV1 ovarian, 61.5%. The growth in the assay with OVCAR-3 ovarian was 68.9%; in the assay on HS 578T breast, 48.1%; with NCI/ADR-RES ovarian, 45.5%; with T-47D breast it was 67.6%; with BT-549 breast it was 74.6%; in the assay with MDA-MB-435 melanoma it was 4.12% (active). Besides, the growth was 38.3% in the assay on SW-620 colon; 28.4% with MCF7 breast; 50.1% in the assay on HCT-116 colon; 77.5% with HCC-2998 colon; 39% in the assay on KM12 colon.

As for `Cc1nc(Nc2ccccn2)sc1C(=O)/C=C/c1ccc(Br)cc1`, the growth in the assay on SR leukemia was 16.9%; in the assay with RPMI-8226 leukemia, 42.5%; in the assay with OVCAR-8 ovarian it was 78.2%; in the assay with OVCAR-5 ovarian it was 95.2%; in the assay on OVCAR-4 ovarian, 81.9%; with IGROV1 ovarian, 77.7%. Moreover, the growth in the assay with OVCAR-3 ovarian is 48.4%; in the assay on HS 578T breast, 77.9%; with NCI/ADR-RES ovarian it was 57.7%; in the assay on T-47D breast it was 45.7%; in the assay on BT-549 breast, 83.3%; with MDA-MB-435 melanoma, 14.6%. The growth with SW-620 colon is 45.7%; in the assay on MCF7 breast it was 8.46% (active); with HCT-116 colon, 72.6%; in the assay with HCC-2998 colon, 103%; with KM12 colon it was 24.2%.
